Shown are actives, neighbours in structure and some others; about 2.5% of the full set was active somewhere.
Cruzain inh Det – qHTS Assay for Promiscuous and Specific Inhibitors of Cruzain (with detergent); purified cruzain, Z-FR-AMC fluorescence, 0.01% Triton; Potency, µM, inactives show max response, negative = inhibition, usual class: inhibitors; AID 1478, 2009; Cruzipain (Trypanosoma cruzi), P25779; actives 0.43% (n = 200,000);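 further: plate controls were neutral wells for no effect and buffer without enzyme for full effect; nearly all actives have a fitted effect of over 40% in size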
Target sequence (P25779 123-467 limits assumed): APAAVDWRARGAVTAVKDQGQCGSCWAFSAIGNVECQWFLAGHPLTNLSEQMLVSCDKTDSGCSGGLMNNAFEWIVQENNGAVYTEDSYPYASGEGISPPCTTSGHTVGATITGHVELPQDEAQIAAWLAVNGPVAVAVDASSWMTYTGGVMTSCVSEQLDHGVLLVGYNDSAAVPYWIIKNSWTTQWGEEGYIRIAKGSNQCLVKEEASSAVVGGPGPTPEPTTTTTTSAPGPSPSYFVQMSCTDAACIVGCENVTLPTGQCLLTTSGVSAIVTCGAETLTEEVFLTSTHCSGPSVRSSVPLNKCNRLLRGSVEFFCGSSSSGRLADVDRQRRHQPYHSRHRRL
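Detergent-containing arm of a paired screen for aggregation-based inhibition: 0.01% Triton X-100 present. Cruzain at 1.5 nM cleaved 2 uM Z-FR-AMC at pH 5.5 with 5 mM DTT; AMC fluorescence gain over 60 s measured activity.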
Cruzain inh noDet – qHTS Assay for Promiscuous and Specific Inhibitors of Cruzain (without detergent); Cruzipain (Trypanosoma cruzi), P25779; purified cruzain, Z-FR-AMC fluorescence, no detergent; Potency, µM, for inactives: max response, negative = inhibition, actives largely listed as inhibitors; actives 2.3% (n = 200,000); AID 1476, 2009;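 further: plate controls were enzyme without inhibitor for no effect and buffer without enzyme for full effect; nearly all actives have a fitted effect of over 40% in size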
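Detergent-free condition (0.00005% Triton X-100) in acetate buffer pH 5.5 with DTT. 1.5 nM enzyme and compound were pre-mixed 15 min, then 2 uM Z-FR-AMC substrate added; reaction progress from fluorescence change between first and third reads (60 s).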
Active calls of the source: *; ? = inconclusive. The call rests on the fitted dose curve; in most records, active means well fitted curve in the direction sought with a large enough effect; inconclusive means small, poorly fitted or top-dose-only effect, or another doubt; inactive means no such curve, though single readings can be large; an effect the other way counts as inactive or inconclusive. Potency means the concentration at half of the fitted maximal effect.

SMILES | Cruzain inh Det | Cruzain inh noDet
CCCC1CCC(C2=N/C(=C\c3ccc(OC)c(OC)c3)C(=O)O2)CC1 (centres undefined) | 1µM* | 2.51µM*
COc1ccccc1/C=C(/CC(=O)NCc1ccccc1)c1nc2ccccc2s1 | -4.3% | ?
OC[C@@H]1[C@@H](c2ccc(Cl)cc2)C(c2ccccc2)=NN1c1ccccc1 | 0.3% | -18.3%
CC1=C(c2ccc(C)cc2)S(=O)(=O)N(Cc2ccc(C(=O)Nc3ccccc3C)cc2)C1=O | -3.6% | ?
O=C(Nc1ccc(Cl)cc1)Nc1ccc(N2CCCC2)c(S(=O)(=O)Nc2ccccc2Cl)c1 | -1.0% | ?
CCCCOC(=O)c1ccc(NC(=O)/C(C#N)=C/c2ccc(-c3ccccc3)o2)cc1 | -4.2% | 25.1µM*
COc1ccc(NS(=O)(=O)c2ccc(O)c(C(=O)OCC(=O)Nc3ccc4c(c3)OCCO4)c2)cc1 | -2.8% | 7.94µM*
Cc1c(C(=O)N2CCC(C)CC2)c(S(=O)(=O)NCc2ccccc2)c(C)n1C | 0.2% | -5.5%
COc1ccccc1[C@H]1C(c2ccccc2)=NN(c2ccccc2)[C@@H]1CO | -26.2% | ?
COc1ccc(NS(=O)(=O)c2cccc(-c3nnc4n3CCCCC4)c2)cc1 | 3.8% | 9.7%
CCCn1c(-c2ccc(F)cc2)nc2c(N3CCN(C)CC3)nc(C)nc21 | -6.4% | -4.9%
O=C(COC(=O)CN1C(=O)c2ccccc2C1=O)Nc1ncc(Cl)cc1Cl | -5.7% | -20.4%
O=C(Nc1nc(-c2ccncc2)cs1)c1ccc(S(=O)(=O)N2CCOCC2)cc1 | 1.5% | 5.0%
Cc1ccc2[nH]c(CSc3nnc(NC(=O)COc4ccccc4)s3)cc(=O)c2c1 | 1.9% | -3.0%
Cc1cccc(C(=O)Nc2ccc(OCc3cc(=O)n4ccsc4n3)cc2)c1 | 1.0% | 2.1%
COc1ccc(/C=C2\CCCC3C2=NC(=S)NC3c2ccc(OC)cc2)cc1 (centres undefined) | -5.0% | 25.1µM*
Nc1nc(CC(=O)O)cs1 | 7.5% | -9.5%
CCN(CC)C(=O)Cn1c(=O)n(CCCCCC(=O)NCc2ccc3c(c2)OCO3)c(=O)c2sccc21 | -1.1% | 4.1%
CCCn1c(CCC(=O)Nc2ccc(C)c(Cl)c2)nc2cccnc21 | -6.3% | -4.3%
COc1ccc(CNC(=O)CCn2c(=O)c3cccn3c3ccc(F)cc32)cc1OC | -3.6% | 25.5%
O=C(Nc1ccccc1Cl)C1CCN(c2nc3ccccc3[nH]2)CC1 | 1.6% | -9.5%
O=C(c1ccc2c(c1)N(Cc1ccc(Cl)cc1)C(=O)c1ccccc1S2(=O)=O)N1CCC(Cc2ccccc2)CC1 | -2.6% | 12.6µM*
COc1ccc(-c2csc(Nc3cccnc3)n2)cc1OC | 1.8% | -9.3%
O=[N+]([O-])c1ccc(N2CCOCC2)cc1NC(c1ccccc1)c1ccccc1 | -6.0% | ?
O=C(COC(=O)/C=C/c1nc2ccccc2s1)Nc1cccc(Cl)c1Cl | -2.0% | 10µM*
SMILES | Cruzain inh Det | Cruzain inh noDet
Cc1c(Cl)cccc1N=c1c([N+](=O)[O-])nn(-c2ccccc2)n1O | 1.8% | 20µM*
COc1cc2c(cc1NC(=S)NC(=O)/C=C/c1ccco1)oc1ccccc12 | -4.6% | 12.6µM*
O=C(CN1C(=O)COc2ccc(S(=O)(=O)N3CCOCC3)cc21)NCc1ccc(Cl)cc1 | -2.6% | -0.2%
Cc1nn(-c2ccccc2)c(C)c1/C=N/Nc1nc2ccccc2[nH]1 | ? | 25.1µM*
Cc1ccc(Cl)cc1N1CCN(C(c2cccnc2)c2nnnn2C2CCCCC2)CC1 (centres undefined) | -6.1% | 11.3%
Cc1cc(C)c2c(=O)cc(C(=O)Nc3sc4c(c3C(=O)NCc3ccccc3)CCCC4)oc2c1 | -0.1% | -10.5%
Cc1ccc2nc(C3CCCN(C(=O)NCc4ccccc4)C3)[nH]c2c1 (centres undefined) | ? | 6.31µM*
O=C(COC(=O)[C@H](Cc1c[nH]c2ccccc12)NC(=O)c1ccc(Cl)cc1)Nc1ccc2c(c1)OCO2 | 3.55µM* | 20µM*
COc1ccc(S(=O)(=O)NCCc2sc(-c3ccccc3)nc2C)cc1OC | -4.8% | 17.4%
CCCCC/C=C\C/C=C\CCCCCCCC(=O)NCC(=O)O | -4.1% | 11.6%
COc1ccc(C(CC(=O)Nc2cccc(C)c2C)N2Cc3ccccc3C2=O)cc1 (centres undefined) | -5.8% | -10.9%
CCc1ccc(CNC(=O)C(C)n2ccc3cc(S(=O)(=O)N4CCCCCC4)ccc32)cc1 (centres undefined) | -4.3% | -19.9%
CCn1c2ccccc2c2cc(/C=N/NC(=O)c3ccccc3C)ccc21 | -21.5% | 31.6µM*
CCCCNc1c2c(nc3c(-c4ccccc4)c(C)nn13)CCC2 | -12.4% | 7.94µM*
CC(CCc1ccccc1)NC(=O)Cn1c(=O)nc(-c2ccccc2F)c2cc(Cl)ccc21 (centres undefined) | -5.7% | 4.1%
C[C@H]1C(O)[C@@]23CCC4C5(C=[N+](CCO)C[C@]4(C)CCC5)C2C[C@@H]1C3 (some centres undefined) | 1.9% | -0.5%
CCCCCCNC(=O)C(C#N)c1nc2ccccc2nc1N1CCCC1 (centres undefined) | -9.1% | -15.6%
COc1cccc(C2=Nc3cccc4cccc(c34)N2)c1 | -7.3% | 15.8µM*

Screening data from PubChem BioAssay.
